Shown are actives, neighbours in structure and some others; about 2.9% of the full set was active somewhere.
ADAM17 inh = ADAM17 inhibition, QFRET primary screen; 370,000 tested, 0.83% active; AID 720648; inhibition, % at 6.95 µM; P78536; recombinant ADAM17, EDANS/DABCYL FRET peptide cleavage;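 active = inhibition above the mean of compounds lying between control limits plus 3 SD, set per campaign, cut at about 8.5% in these data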;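 note: 0% = DMSO-only wells as the low control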
Target sequence (P78536 215-824 limits assumed): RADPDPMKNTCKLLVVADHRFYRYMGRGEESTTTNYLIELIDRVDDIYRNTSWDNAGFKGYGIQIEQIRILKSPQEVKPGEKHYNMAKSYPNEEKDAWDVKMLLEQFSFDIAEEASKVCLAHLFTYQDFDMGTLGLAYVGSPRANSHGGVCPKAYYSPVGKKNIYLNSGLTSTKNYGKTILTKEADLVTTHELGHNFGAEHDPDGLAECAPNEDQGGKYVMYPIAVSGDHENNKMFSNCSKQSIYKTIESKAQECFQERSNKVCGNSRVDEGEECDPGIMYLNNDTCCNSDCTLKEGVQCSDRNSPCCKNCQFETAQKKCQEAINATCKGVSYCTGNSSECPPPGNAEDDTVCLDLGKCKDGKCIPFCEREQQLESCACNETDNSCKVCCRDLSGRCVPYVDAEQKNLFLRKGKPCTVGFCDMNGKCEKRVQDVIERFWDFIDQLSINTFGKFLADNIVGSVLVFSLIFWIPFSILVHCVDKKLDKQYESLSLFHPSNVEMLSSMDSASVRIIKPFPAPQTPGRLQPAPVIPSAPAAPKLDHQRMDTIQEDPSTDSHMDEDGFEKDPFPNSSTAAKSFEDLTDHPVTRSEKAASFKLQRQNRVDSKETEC
ADAM10 inh = ADAM10 inhibition, QFRET primary screen | O14672 | recombinant ADAM10, EDANS/DABCYL FRET peptide cleavage, 3 h | inhibition, % at 7 µM | 370,000 tested, 0.62% active | AID 720582;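 active = inhibition above a per-campaign cutoff equal to the mean of compounds falling between control-based bounds plus 3 SD, cut at about 20% in these data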;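 note: 0% = DMSO wells while the 100% control is not disclosed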
proKLK7 act = proKLK7 (human) activation, primary screen; purified proKLK7, EDANS-DABCYL substrate fluorescence; 100% is mature enzyme control, 0% vehicle; AID 652039; activation, % at 7 µM; 370,000 tested, 0.9% active;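 active = activation above the mean of all tested compounds plus 3 SD, computed per campaign excluding outliers beyond control limits, cut at about 13% in these data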
PLC-beta3 inh = inhibitors of human phospholipase C beta3 | Q01970 | Purified PLC-beta3, fluorogenic substrate, fluorescence | inhibition, % at 12.2 µM | 370,000 tested, 0.18% active | AID 720704; in the data active = inhibition above about 11%;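 note: 0% = median of compound wells on plate and 100% = full blocker control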
PLCg1 inh = inhibitors of human phospholipase C gamma1 | 370,000 tested, 0.84% active | AID 720700 | P19174 | inhibition, % at 12.2 µM | purified PLC-gamma1, fluorogenic substrate, fluorescence; in the data active = inhibition above about 9.5%
KLK7 act conf = confirmation of human kallikrein-7 zymogen activators | shares compounds with proKLK7 act | purified proKLK7, EDANS-DABCYL substrate fluorescence; scaled: vehicle 0, mature enzyme 100 | activation, % at 7 µM | 3,200 tested, 68% active;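 active = activation, as change over the incubation, above the mean of all tested compounds plus 3 SD, cut at about 13% in these data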
EDANS interfere = optically interferes with EDANS-DABCYL signal, flagging KLK7 hits. shares compounds with proKLK7 act. EDANS-DABCYL substrate fluorescence interference, no enzyme, 4 h; solvent 0%, active enzyme control 100%. activation, % at 7 µM. 3,200 tested, 80% active;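 active = activation above the all-compound mean plus 3 SD, ignoring values outside control-based bounds, cut at about 4.8% in these data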;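 note: value is the 4 h activation minus the activation read at time zero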
EDANS interf = counter-screen for kallikrein-7 activators: EDANS-DABCYL interference, dose response; EDANS-DABCYL peptide fluorescence interference, no enzyme; 250 tested, 20% active; AID 720493; shares compounds with proKLK7 act; EC50, µM;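 active = compounds that raise the fluorescence signal in this interference counterscreen, with EC50 at or below 10 µM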;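 note: intact quenched peptide substrate alone read at 355 nm excitation and 520 nm emission; signal is fluorescence gain from T0 to T4 after four hours at room temperature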
* marks the source's active call; other numbers are inactive results; i = inactive; / = no result shown.

SMILES	ADAM17 inh	ADAM10 inh	proKLK7 act	PLC-beta3 inh	PLCg1 inh	KLK7 act conf	EDANS interfere	others
Cc1cccn2c(=O)c3cc(C(=O)NCCCN4CCCC4=O)n(C)c3nc12	i	i	14*	i	i	7	15*
CCN(c1ccccc1)S(=O)(=O)c1ccc(N2CCN(c3ccc(OC)cc3)CC2)nc1	1	4	0	-1	5	/	/
COCCCNC(=O)C1CCN(C(=O)c2oc3cc4sc(N(C)C)nc4cc3c2C)CC1	-93	-228	21*	i	-495	-5	-4
O=S(=O)(c1ccc(NC(=S)N/N=C/c2ccc(O)c(O)c2)cc1)N1CCOCC1	-3	-4	1	-23	-12	/	/
O=C1/C(=C/c2cccc(F)c2)Oc2cc(O)ccc21	-16	-34	21*	i	i	56*	79*
CC1CCN(C(=O)COC(=O)c2ccccc2NCCO)CC1	-414	i	21*	-414	-349	26*	22*
COc1ccc(N2CCN(C(=O)c3ccc4c(c3)CCN4S(=O)(=O)c3ccccc3)CC2)cc1	2	8	1	-8	2	/	/
O=C(c1ccc(Cn2c(=S)[nH]c3ccc(N4CCOCC4)cc3c2=O)cc1)N1CCC(N2CCCCC2)CC1	-25	-70	28*	i	i	-34	-41
CC1=NN(c2ccccc2)C(=O)/C1=C/c1ccc[nH]1	7	8	1	5	3	/	/
O=C(NCc1cccs1)c1cc2c(s1)-c1ccccc1OC2	i	i	-18	i	i	/	/
N#Cc1cnn2ccc(-c3ccc4c(c3)CCC4)nc12	i	i	95*	i	i	57*	76*
CNc1cccc(-c2cc(OC)ccc2OC)n1	-2	-3	0	-3	3	/	/
Cc1c(C)c2c(OCC(=O)NCC3CCC(C(=O)O)CC3)cc3c(c2oc1=O)CCC(C)(C)O3 (stereo not given)	-205	i	5	-228	-177	/	/
COc1cc2c(cc1OC)C(C(N)=O)NCC2 (stereo not given)	-82	-342	54*	-369	-284	0	1
CCc1c(C)c2ccc(OCC(=O)OC)cc2oc1=O	-148	-477	20*	-93	-64	22*	21*
Nc1ccc(-c2nc3ccc(N)cc3o2)cc1	i	i	56*	i	i	70*	73*
COc1ccccc1NS(=O)(=O)c1cccc(C(=O)N/N=C/c2c(CO)cnc(C)c2O)c1	-53	-273	-6	-473	-377	/	/
NS(=O)(=O)c1ccc(CCNC(=O)CNC(=O)C2CCCCC2)cc1	1	9	0	2	0	/	/
CC1(C)Cc2ccccc2-c2nc(NCCCO)[nH]c(=O)c21	i	i	39*	i	i	-1	-8
COC(=O)c1c(C(=O)OC)c(-c2ccc(C)cc2)n2c1CCC2	-1	2	1	3	4	/	/
Cc1ccc2cc3cc(C(=O)NCCN4CCOCC4)oc3nc2c1	-318	i	13*	-267	-201	14*	13*
CC1CN(C(=O)CCC(=O)NC(C)c2ccccc2)c2cc(Cl)ccc2O1 (stereo not given)	0	-11	0	3	0	/	/
CCOc1ccc(S(=O)(=O)Nc2ccc(Cl)cn2)c(C)c1C	-2	-8	0	-6	1	/	/
CS(=O)(=O)Nc1ccc(-c2cncc3nccn23)cc1	-143	i	16*	-137	-108	3	4.5*
COc1ccc(-c2cc(C(=O)N(C)CC(=O)Nc3ccccc3Br)c3ccccc3n2)cc1OC	-29	-109	5	-352	-347	/	/
SMILES	ADAM17 inh	ADAM10 inh	proKLK7 act	PLC-beta3 inh	PLCg1 inh	KLK7 act conf	EDANS interfere	others
C=CCNC(=S)NNC(=O)c1cccn(Cc2ccc(Cl)cc2Cl)c1=O	-50	-351	22*	-18	-13	30*	28*
CN(Cc1nccn1C)C(=O)CCc1nnc(CCC2CCCCC2)o1	-3	5	0	2	-4	/	/
Cc1cc(=O)oc2c(C)c(OC(=O)c3ccco3)ccc12	-31	-109	85*	-308	-193	601*	620*
Cn1c(=O)c2[nH]c(-c3ccccc3)c(O)c2n(C)c1=O	-5	-20	17*	-107	-85	41*	40*
CCOC(=O)COc1ccc2ccccc2c1/C=C/[N+](=O)[O-]	-4	-13	0	-4	-3	/	/
N#CC1=C(N)Oc2cc(N)ccc2C1c1ccc(F)cc1F (stereo not given)	-98	-215	17*	-412	-337	13*	15*
O=C(CCc1n[nH]c(=O)[nH]c1=O)Nc1cccc([N+](=O)[O-])c1	6	3	16*	5	4	-1	0
COC(=O)C(C)Oc1ccc2cc(-c3ccccc3)c(=O)oc2c1 (stereo not given)	i	i	16*	i	i	64*	44*	EDANS interf=>70
Nc1nc2ncccc2cc1C(=O)NCCc1cccs1	-477	i	24*	-360	-251	22*	28*
CC(=O)Nc1nc2n(n1)C(c1ccc(F)cc1)C=C(c1ccccc1)N2 (stereo not given)	-86	-250	22*	i	i	-23	0
Cc1cccc(C(=O)N=c2c(C#N)cc3c(=O)n4cccc(C)c4nc3n2Cc2ccco2)c1	i	i	27*	i	i	16*	1	EDANS interf=i
Cn1c(=O)n(C)c2cc(CNC(=O)[C@H]3O[C@@H](n4cnc5c(N)ncnc54)[C@H](O)[C@@H]3O)ccc21	-3	-7	1	1	3	/	/
NC(CO)c1csc(Nc2ccc(C(F)(F)F)cn2)n1 (stereo not given)	-1	-9	0	-7	-9	/	/
Nc1cc(Oc2ccc(Cl)cc2Cl)nc(N)n1	0	0	0	-1	0	/	/
c1ccc(Nc2c(-c3ccco3)nc3ccccn23)cc1	-436	i	16*	i	i	68*	72*
O=C(CCCC(=O)N/N=C/c1ccccc1C(=O)O)N/N=C/c1ccccc1C(=O)O	-3	1	0	-4	0	/	/
COc1cc2c(cc1OC)C(c1ccccc1)N(Cc1ccc(S(=O)(=O)NC(=O)c3ccco3)cc1)CC2 (stereo not given)	-19	-72	29*	i	-470	5	7.1*
CCOP(=O)(OCC)c1nc(-c2cccc3ccccc23)oc1N1CCOCC1	i	i	63*	i	i	63*	58*
CC1(C)Cc2c(cnn2-c2ccc(F)cc2)C(NC(=O)Cn2cncn2)C1 (stereo not given)	1	6	0	-5	1	/	/

Compound activity (PubChem BioAssay)
